“And” between values parts separate entries of the source, which are not always exact repeats. Identical values can stand only once. Some of the results follow. Records with an inconclusive call do not appear. The source made the active and inactive calls.
Legend:
[1] = biological target: Solute carrier family 12 member 5 (Homo sapiens) (UniProt Q9H2X9); assay: KCC2 modulators in sodium-free buffer, confirmation, cell-based, HEK293 KCC2, thallium flux, secondary assay (AID 1713;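 active = thallium flux slope above the same plate's solvent-only control mean plus 3 SD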); details: FluoZin2 fluorescence, at 10 µM, stronger effect = higher value
[2] = biological target: Solute carrier family 12 member 5 (Homo sapiens) (UniProt Q9H2X9); assay: KCC2 modulators without ouabain present, confirmation, cell-based, HEK293 KCC2, thallium flux, FluoZin2, secondary assay 2 (AID 1715;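 active = thallium flux slope more than 3 SD above or below the plate's solvent-only control mean, mostly below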;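 note: raw slope with 0.1% DMSO as baseline and bumetanide as block control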); details: HEK293-KCC2, thallium flux FluoZin2 fluorescence; at 10 µM; actives lie on both sides; F/F0 rise rate, 10–20 s post-thallium
[3] = thallium flux modulation in parental HEK cells, confirmation, counter-screen for KCC2 modulator project, cell-based, counterscreen 1 (AID 1716;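 active = thallium flux rate significantly above the same plate's solvent-only control wells, beyond their mean plus 3 SD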); details: HEK293 parental cells, thallium flux FluoZin2, ouabain; at 10 µM; baseline-ratio fluorescence slope, 10–20 s after thallium
[4] = biological target: Solute carrier family 12 member 5 (Homo sapiens) (UniProt Q9H2X9); assay: KCC2 inhibitors and activators, ouabain retest, confirmation, HEK-KCC2 cells (AID 1717;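 active = thallium flux slope beyond 3 SD from same-plate DMSO control mean in most replicates, usually higher, sometimes lower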;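 note: slope of initial-normalized fluorescence between seconds 10 and 20 after thallium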); details: HEK293-KCC2, thallium flux FluoZin2 fluorescence, at 10 µM, bidirectional: low = inhibitor, high = activator
[5] = PubChem AID 1714; details: HEK293-KCC2 + bumetanide/ouabain, thallium flux FluoZin2; at 10 µM; stronger effect = higher value;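 note: raw slope of fluorescence over initial fluorescence between 10 and 20 s after thallium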
[6] = inhibitors of TNFa-induced NFkB p65 translocation, primary screen, imaging, HUVEC, MLSMR starter and 10KST1 sets (AID 438;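 active = inhibition above 20% together with a positive visual image hit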;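 note: compound added about 3h40 before a 20 min TNFalpha stimulation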;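 for inhibition: signal is the nuclear over cytoplasmic p65 intensity ratio per well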); details: HUVEC TNFa-induced p65 nuclear translocation; cell count: measured here: nuclei count (cytotoxicity indicator), at 2.08 µM; inhibition: at 2 µM, stronger effect = higher value, 0% TNFa-plus-vehicle, 100% no-TNFa wells
[7] = inhibitors of mutant huntingtin aggregation, primary screen, imaging, exon1htt(103Q)mCFP cells, high-content imaging (AID 483;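 active = visual image review flags a hit and inhibition of aggregation exceeds 20%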;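 note: compound exposure lasted 3 days before fixation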;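 for nuclei count: percent of the per-plate median nuclei count of sample wells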); details: exon1htt(103Q)mCFP cell line, aggregate imaging, at 2 µM; inhibition of aggregation: stronger effect = higher value; nuclei count: measured here: cell count, toxicity
[8] = inhibitors of E-selectin induction by TNFa, primary screen, imaging, HUVEC, immunofluorescence, MLSMR starter and 10KST1 sets (AID 487;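 active = visually confirmed hit in the image check and inhibition above 20%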;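 for inhibition: signal is fraction of cell area covered by stained E-selectin grains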;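 for nuclei count: 100% = median nuclei count of all wells on the same plate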); details: HUVEC TNFalpha-induced E-selectin immunofluorescence imaging, at 2 µM; inhibition: stronger effect = higher value; nuclei count: measured here: cell number, toxicity
[9] = DUSP6 inhibitors restoring Erk phosphorylation by chemical complementation, primary imaging in DUSP6-transfected HeLa (AID 609;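 active = compounds giving at least 50% inhibition in the cell-based MKP-3 phosphatase rescue imaging test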;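 for inhibition: phospho-Erk level distribution per well compared with pooled transfected vehicle control wells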); details: HeLa MKP-3 transfected, phospho-Erk imaging KS statistic, at 10 µM, cells stimulated with TPA for 15 min
[10] = biological target: Dual specificity protein phosphatase 6 (Homo sapiens) (UniProt Q16828); assay: as above; details: HeLa MKP-3 transfected, phospho-Erk imaging KS statistic; at 10 µM; stronger effect = higher value; cells stimulated with TPA for 15 min
[11] = biological target: Voltage-gated potassium channel subunit beta-2 (Rattus norvegicus) (UniProt P62483); assay: KvBeta enzyme negative modulators, primary screen, biochemical, NADPH fluorescence (AID 622;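 active = fluorescence slope higher than the sample average by over 3 SD, cut at about -0.22 in these data, passing the limit was not always enough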;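 note: slope of raw intensity against log time taken from 70 to 1610 s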); details: recombinant KvBeta, 4-cyanobenzaldehyde reduction, at 10 µM, stronger effect = higher value
[12] = biological target: Voltage-gated potassium channel subunit beta-2 (Rattus norvegicus) (UniProt P62483); assay: KvBeta positive modulators, primary screen, biochemical, NADPH fluorescence (AID 623;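 active = NADPH fluorescence slope more negative than the mean of all samples by about 3 SD, 99.7% confidence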;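 note: fluorescence intensity change per second fitted from 20 to 320 s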); details: Recombinant KvBeta, NADPH fluorescence decrease slope, 10 min; at 10 µM; stronger effect = lower value
[13] = biological target: Alpha-2C adrenergic receptor (Homo sapiens) (UniProt P18825); assay: modulators of alpha2C/GIRK thallium flux, primary screen, cell-based, HEK293 alpha2C/GIRK1/2 (AID 624;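 active = fluorescence slope after compound addition differing from the mean of all screened samples at 99.7% confidence, in either direction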;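 note: slope of fluorescence ratio to pre-addition baseline per second over 15 to 24 s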); details: thallium flux BTC fluorescence, at 10 µM, actives lie on both sides
[14] = biological target: Muscarinic acetylcholine receptor M4 (Homo sapiens) (UniProt P08173); assay: compounds altering M4/GIRK thallium flux, either direction, primary screen, M4 allosteric agonist project, cell-based, HEK293 M4/GIRK, BTC-AM (AID 625;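 active = fluorescence slope after compound addition differing from the mean of all tested samples at 99.7% confidence, mostly higher but some lower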;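 note: thallium influx through GIRK channels coupled to M4 in HEK293 cells with BTC-AM dye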); details: at 10 µM, actives lie on both sides
[15] = inhibitors of larval lipid processing in zebrafish, primary screen, whole organism, PED6 fluorescence, gall bladder and intestine (AID 686;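 active = a full or partial loss of lipid-probe fluorescence in the fish gall bladder, intestine or both, judged by eye; inactive = no fluorescence loss, or compound toxic to the fish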;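 note: larvae 5 to 7 days old with five fish per well; signal comes from phospholipase A2 cleavage of quenched PED6 carried via bile; overnight exposure to compound and PED6 before scoring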); details: Zebrafish larvae PED6 lipid processing, fluorescence scoring; screened at 20 µM (by protocol)
[16] = inhibitors of Chlamydomonas gravitaxis, primary screen, whole organism, Chlamydomonas reinhardtii, WT vs cilia-less mutant, absorbance, 96-well (AID 463189); details: OD600 absorbance, 2 days, at 10 µM, stronger effect = higher value;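 note: 0% = wild type cc124 cells in DMSO and 100% = ciliumless bld1 mutant cells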
[17] = inhibitors of Sendai virus-induced IRF3 signaling, primary screen, TLR/RLR signaling modifier project, cell-based, Sendai virus stimulus, luciferase, 10K MLSCN set (AID 602276;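 active = inhibition at or above 50% at 10 µM; inactive = inhibition below 50%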;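 note: firefly luciferase from ISG56 promoter only with Renilla not read in this screen; 0% = Sendai virus plus DMSO and 100% = medium plus DMSO without virus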); details: HEK293 RL24 IRF3 luciferase reporter, at 10 µM, stronger effect = higher value
[18] = inhibitors of poly I:C-induced TLR3 signaling, primary screen, cell-based, poly I:C stimulus, luciferase, 10K MLSCN set (AID 602277;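 active = inhibition of the reporter signal at or above 50%; inactive = inhibition below 50%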); details: HEK293-TLR3 RL24 IRF3 luciferase reporter, at 10 µM, stronger effect = higher value
[19] = measured here: cell density z-score
[20] = measured here: nuclear c-Myc green intensity z-score
[21] = measured here: nuclear pErk red intensity z-score, stronger effect = higher value

Voltage-gated potassium channel subunit beta-2 (Rattus norvegicus), sequence (P62483 whole entry, looked up): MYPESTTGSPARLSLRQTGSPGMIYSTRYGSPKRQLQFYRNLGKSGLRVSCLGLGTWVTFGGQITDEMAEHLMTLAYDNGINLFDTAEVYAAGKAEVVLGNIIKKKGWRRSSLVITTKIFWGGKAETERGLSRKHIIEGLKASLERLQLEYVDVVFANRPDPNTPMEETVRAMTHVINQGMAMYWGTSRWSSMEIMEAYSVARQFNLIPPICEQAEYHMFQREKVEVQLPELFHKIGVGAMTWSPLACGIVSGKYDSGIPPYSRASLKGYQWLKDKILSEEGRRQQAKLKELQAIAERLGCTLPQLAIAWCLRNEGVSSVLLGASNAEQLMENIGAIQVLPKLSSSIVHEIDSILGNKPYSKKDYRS
Alpha-2C adrenergic receptor (Homo sapiens), sequence (P18825 whole entry, looked up): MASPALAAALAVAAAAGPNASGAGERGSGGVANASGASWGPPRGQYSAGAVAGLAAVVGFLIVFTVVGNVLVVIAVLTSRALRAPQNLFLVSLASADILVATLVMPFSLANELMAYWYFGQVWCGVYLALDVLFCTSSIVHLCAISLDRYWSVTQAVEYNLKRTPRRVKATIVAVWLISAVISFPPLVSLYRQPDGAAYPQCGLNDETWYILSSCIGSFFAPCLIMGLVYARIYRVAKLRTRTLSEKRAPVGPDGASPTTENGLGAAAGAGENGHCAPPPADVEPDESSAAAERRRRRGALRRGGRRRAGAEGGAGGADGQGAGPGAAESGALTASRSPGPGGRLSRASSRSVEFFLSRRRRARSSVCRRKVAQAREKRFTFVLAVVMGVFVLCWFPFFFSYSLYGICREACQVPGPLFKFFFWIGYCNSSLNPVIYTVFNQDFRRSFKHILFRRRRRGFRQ
Solute carrier family 12 member 5 (Homo sapiens), sequence (Q9H2X9 whole entry, looked up): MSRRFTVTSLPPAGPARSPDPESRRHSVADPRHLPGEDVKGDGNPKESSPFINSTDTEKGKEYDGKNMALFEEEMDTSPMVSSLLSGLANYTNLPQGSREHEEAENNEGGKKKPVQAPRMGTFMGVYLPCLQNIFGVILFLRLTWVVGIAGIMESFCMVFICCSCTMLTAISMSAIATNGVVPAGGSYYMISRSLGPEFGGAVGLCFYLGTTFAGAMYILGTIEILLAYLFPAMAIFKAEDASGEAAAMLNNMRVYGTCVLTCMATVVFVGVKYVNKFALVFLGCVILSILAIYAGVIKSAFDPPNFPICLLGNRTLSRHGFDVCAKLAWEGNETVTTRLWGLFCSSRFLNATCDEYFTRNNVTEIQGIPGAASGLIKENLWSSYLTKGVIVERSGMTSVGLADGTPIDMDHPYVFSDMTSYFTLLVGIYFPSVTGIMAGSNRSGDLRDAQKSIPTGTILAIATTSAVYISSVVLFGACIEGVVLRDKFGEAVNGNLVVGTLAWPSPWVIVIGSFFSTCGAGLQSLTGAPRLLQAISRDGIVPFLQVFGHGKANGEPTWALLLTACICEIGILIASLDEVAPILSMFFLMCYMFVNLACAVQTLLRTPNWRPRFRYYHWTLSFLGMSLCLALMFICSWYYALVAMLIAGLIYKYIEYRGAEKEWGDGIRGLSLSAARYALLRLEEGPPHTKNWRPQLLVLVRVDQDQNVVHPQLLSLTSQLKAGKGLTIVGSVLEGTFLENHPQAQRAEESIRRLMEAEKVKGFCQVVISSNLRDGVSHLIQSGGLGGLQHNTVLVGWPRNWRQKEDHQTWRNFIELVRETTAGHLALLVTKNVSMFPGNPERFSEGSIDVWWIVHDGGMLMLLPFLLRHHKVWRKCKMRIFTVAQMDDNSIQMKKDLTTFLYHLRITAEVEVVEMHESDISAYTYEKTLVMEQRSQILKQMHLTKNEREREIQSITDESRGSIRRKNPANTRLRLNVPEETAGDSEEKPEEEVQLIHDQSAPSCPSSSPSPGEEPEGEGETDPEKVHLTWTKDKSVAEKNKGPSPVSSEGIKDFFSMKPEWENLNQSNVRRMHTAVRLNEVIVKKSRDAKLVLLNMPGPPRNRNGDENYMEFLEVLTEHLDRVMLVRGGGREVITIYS
Dual specificity protein phosphatase 6 (Homo sapiens), sequence (Q16828 whole entry, looked up): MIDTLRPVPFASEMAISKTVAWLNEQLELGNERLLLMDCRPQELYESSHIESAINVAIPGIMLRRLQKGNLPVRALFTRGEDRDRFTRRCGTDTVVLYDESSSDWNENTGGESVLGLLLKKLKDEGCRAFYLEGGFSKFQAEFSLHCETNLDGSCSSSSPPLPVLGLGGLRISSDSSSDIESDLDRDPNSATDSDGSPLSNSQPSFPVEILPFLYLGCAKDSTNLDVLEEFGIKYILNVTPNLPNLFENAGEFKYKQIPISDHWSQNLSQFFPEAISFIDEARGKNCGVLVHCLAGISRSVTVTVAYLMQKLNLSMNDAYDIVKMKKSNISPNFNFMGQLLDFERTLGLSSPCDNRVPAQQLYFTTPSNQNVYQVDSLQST
Muscarinic acetylcholine receptor M4 (Homo sapiens), sequence (P08173 whole entry, looked up): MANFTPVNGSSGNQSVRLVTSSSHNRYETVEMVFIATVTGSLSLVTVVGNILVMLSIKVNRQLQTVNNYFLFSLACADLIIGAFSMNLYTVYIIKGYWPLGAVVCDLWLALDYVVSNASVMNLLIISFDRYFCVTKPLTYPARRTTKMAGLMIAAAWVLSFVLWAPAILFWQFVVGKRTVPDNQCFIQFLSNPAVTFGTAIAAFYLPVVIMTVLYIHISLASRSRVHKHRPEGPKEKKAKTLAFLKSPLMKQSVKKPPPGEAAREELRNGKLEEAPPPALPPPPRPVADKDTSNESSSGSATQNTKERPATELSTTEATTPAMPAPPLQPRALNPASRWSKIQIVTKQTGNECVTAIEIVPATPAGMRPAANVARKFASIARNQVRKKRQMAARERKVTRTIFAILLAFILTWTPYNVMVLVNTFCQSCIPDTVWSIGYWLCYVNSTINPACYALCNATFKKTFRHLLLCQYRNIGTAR

N#Cc1ccc(C(=O)Nc2nc(-c3cccs3)c(C(=O)C(F)(F)F)s2)cc1
normalised thallium flux (F/F0 slope) [1]: 0.00795 (inactive)
normalized thallium flux [2]: 0.033 (inactive)
thallium flux rate (normalised fluorescence) [3]: 0.00821 (inactive)
raw Tl+ flux slope (below DMSO = inhibition, above = activation) [4]: 0.0191 (inactive)

CC1CC(C)(C)n2c(O)c(N=NC(N)=S)c3cccc1c32 (centres undefined)
normalized thallium flux [5]: 0.0259 (active)
normalized thallium flux [2]: 0.0382 (inactive)
raw Tl+ flux slope (below DMSO = inhibition, above = activation) [4]: 0.0373 (active)

COc1ccc(Cn2c(N)c(C#N)c3nc4ccccc4nc32)cc1OC
cell count [6]: 497
inhibition [6]: 2.3% (inactive)
inhibition of aggregation [7]: 12.4% (inactive)
nuclei count [7]: 100%
inhibition [8]: -66.5% (inactive)
nuclei count [8]: 123%
z-score [9, 19]: 0.51
z-score [9, 20]: -0.363
z-score [9, 21]: -0.944
inhibition [10]: 27.8% (inactive)
fluorescence slope [11]: -0.285 (inactive)
NADPH fluorescence slope [12]: -1.3e-05 (inactive)
slope [13]: 0.00453 (inactive)
fluorescence slope [14]: 0.00496 (inactive)
outcome [15]: inactive
inhibition [16]: 2.2% (inactive)
inhibition [17]: 15.4% (inactive)
inhibition [18]: 14.9% (inactive)

CN1CCN2c3ccccc3Cc3ccccc3C2C1 (centres undefined)
cell count [6]: 620
inhibition [6]: 1.5% (inactive)
inhibition of aggregation [7]: 11.1% (inactive)
nuclei count [7]: 113%
inhibition [8]: -52% (inactive)
nuclei count [8]: 117%
z-score [9, 19]: -0.186
z-score [9, 20]: -0.363
z-score [9, 21]: -0.896
inhibition [10]: 19.2% (inactive)
fluorescence slope [11]: -0.574 (inactive)
NADPH fluorescence slope [12]: -3.8e-05 (inactive)
slope [13]: 0.0196 (active)
fluorescence slope [14]: 0.0128 (active)
outcome [15]: inactive
inhibition [16]: 15.2% (inactive) and 10.4% (inactive)
inhibition [17]: 12.6% (inactive)
inhibition [18]: 45.7% (inactive)

CC(=N\O)/C(CN(C)C)=N/O
cell count [6]: 593
inhibition [6]: -2.4% (inactive)
inhibition of aggregation [7]: -2.9% (inactive)
nuclei count [7]: 86.5%
inhibition [8]: -11.6% (inactive)
nuclei count [8]: 131%
z-score [9, 19]: 0.774
z-score [9, 20]: -0.0101
z-score [9, 21]: -0.876
inhibition [10]: -0.233% (inactive)
fluorescence slope [11]: -0.49 (inactive)
NADPH fluorescence slope [12]: -6.9e-05 (inactive)
slope [13]: 0.0061 (inactive)
fluorescence slope [14]: 0.00548 (inactive)
outcome [15]: inactive
inhibition [16]: -6.2% (inactive)
inhibition [17]: -13.1% (inactive)
inhibition [18]: 1.97% (inactive)

CC(C)(C)c1ccc(O)c(N)c1
cell count [6]: 646
inhibition [6]: -5.1% (inactive)
inhibition of aggregation [7]: 18.9% (inactive)
nuclei count [7]: 115%
inhibition [8]: -65.2% (inactive)
nuclei count [8]: 138%
z-score [9, 19]: 0.287
z-score [9, 20]: -1.2
z-score [9, 21]: 0.0324
inhibition [10]: -3.95% (inactive)
fluorescence slope [11]: -0.526 (inactive)
NADPH fluorescence slope [12]: -7e-05 (inactive)
slope [13]: 0.00563 (inactive)
fluorescence slope [14]: 0.00646 (inactive)
outcome [15]: inactive
inhibition [16]: 15.7% (inactive)
inhibition [17]: 8.96% (inactive)
inhibition [18]: 18% (inactive)

Source: PubChem BioAssay
